A selection: hits, their analogues and other compounds. The true share with any hit is near 12%.
Sfp inh = qHTS Assay for Inhibitors of Bacillus subtilis Sfp phosphopantetheinyl transferase (PPTase) | AID 1490, 2009 | Biochemical Sfp PPTase activity, qHTS | Potency, µM, for the others: largest response in the series, negative = inhibition, usual class: inhibitors | 310,000 compounds, 3.5% hits;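 further: the enzyme is Sfp with the accession as filed and its product quenches rhodamine fluorescence; 0% = enzyme reaction without inhibitor and -100% = no enzyme wells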
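Compounds were incubated with enzyme (final 15 nM) for 15 min at room temperature before substrate addition started the reaction. Fluorescence at 525 nm excitation, 598 nm emission was recorded immediately and after 30 minutes.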
JMJD2A Tudor = qHTS Assay for Inhibitors of JMJD2A-Tudor Domain. AlphaScreen JMJD2A-Tudor / H3K4me3 peptide binding. Potency, µM (series often up to 114 µM), for inactives: at the highest dose activity change, negative = inhibition, hits mostly inhibitors. 390,000 compounds, 4.4% hits. AID 504339, 2011; further: on the % scale 0 is the no-effect control and ±100 the full control effect; nearly all actives have a fitted effect of over 50% in size
G9a block = qHTS Assay for Inhibitors of Histone Lysine Methyltransferase G9a; AID 504332, 2011; G9a H3K9 monomethylation, AlphaScreen, 2 h; Potency, µM (highest dose often 102 µM), for inactives: top-dose activity, negative = inhibition, usual class: inhibitors; 350,000 compounds, 8.8% hits; further: on the % scale 0 is the no-effect control and ±100 the full control effect; nearly all actives have a fitted effect of over 75% in size
Target sequence (Q96KQ7 913-1193 limits assumed): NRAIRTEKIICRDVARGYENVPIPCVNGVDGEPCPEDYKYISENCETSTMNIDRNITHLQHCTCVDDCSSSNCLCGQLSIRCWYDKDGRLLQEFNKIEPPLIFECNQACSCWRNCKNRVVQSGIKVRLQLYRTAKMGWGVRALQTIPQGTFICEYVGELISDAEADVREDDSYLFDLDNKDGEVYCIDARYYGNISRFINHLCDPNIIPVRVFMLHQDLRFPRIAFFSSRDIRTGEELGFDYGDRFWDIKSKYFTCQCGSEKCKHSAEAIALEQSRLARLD
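Readings reflect AlphaScreen signal from monomethyl-H3K9 antibody detection. HMT at 20 nM; substrate b-H3K9 500 nM; cofactor SAM 20 uM; 2 h RT reaction; compounds tested as titrations in qHTS with 15 min preincubation.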
HP1b chromo inh = HTS for Inhibitors of HP1-beta Chromodomain Interactions with Methylated Histone Tails | Chromobox protein homolog 1 (Homo sapiens), P83916 | AlphaScreen HP1-beta / biotin-H3K9me3 peptide binding | Potency, µM (highest dose often 114 µM), inactives show top-dose activity change, negative = inhibition, actives largely listed as inhibitors | 390,000 compounds, 0.56% hits; further: nearly all actives have a fitted effect of over 70% in size
Target sequence (P83916 whole entry, looked up): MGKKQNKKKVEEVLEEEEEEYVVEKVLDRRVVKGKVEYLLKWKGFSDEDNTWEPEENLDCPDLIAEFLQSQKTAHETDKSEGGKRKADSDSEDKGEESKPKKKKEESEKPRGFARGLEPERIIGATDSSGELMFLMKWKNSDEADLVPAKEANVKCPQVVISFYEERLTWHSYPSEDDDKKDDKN
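HP1-beta protein (50 nM final) preincubated 30 min at room temperature with biotinylated H3(1-18)K9me3 peptide (50 nM) in PBS pH 7.4, 0.01% Tween-20, then compound added for 30 min. AlphaScreen streptavidin donor/nickel chelate acceptor beads (10 ug/mL final), 30 min dark, luminescence read.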
BAZ2B inh = qHTS Assay for Inhibitors of BAZ2B. AlphaScreen BAZ2B-H3K14Ac peptide displacement. Potency, µM (highest dose often 114 µM), for inactives: at the top dose activity change, negative = inhibition, usual class: inhibitors. 360,000 compounds, 4.4% hits. Bromodomain adjacent to zinc finger domain protein 2B (Homo sapiens), Q9UIF8; further: on the % scale 0 is the no-effect control and ±100 the full control effect; nearly all actives have a fitted effect of over 60% in size
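Inhibition is scored as reduced AlphaScreen emission. The BAZ2B/b-H3(5-23)K14Ac complex (50 nM each) in PBS pH 7.4, 0.01% Tween-20 meets compound (up to 110 uM) for 30 min at RT before bead addition.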
* = called active by the depositor; [ ] = dose if it differs, or a comment. The call rests on the fitted dose curve; in most records, active means well fitted curve in the direction sought with a large enough effect; inconclusive means small, poorly fitted or top-dose-only effect, or another doubt; inactive means no such curve, though single readings can be large; an effect the other way counts as inactive or inconclusive. Potency means the concentration at half of the fitted maximal effect.

What do the screens show for `N#Cc1cc2c(nc1SCC(N)=O)CCCCC2`?
Sfp inh: 10%; JMJD2A Tudor: -3%[57.1 µM]; G9a block: 79µM*; HP1b chromo inh: 55%; BAZ2B inh: 5%

Results for COc1ccc(Cn2c(C(=O)O)c(CNCCc3ccco3)c3ccc(C)cc32)cc1 ?
JMJD2A Tudor: -25%; G9a block: inconclusive; HP1b chromo inh: 22%; BAZ2B inh: inconclusive

Results for O=C1[C@H]2[C@@H](C(=O)N1c1cccc3ccccc13)C1(C(=O)c3ccccc3C1=O)N1CCC[C@@H]21 ?
Sfp inh: inconclusive; JMJD2A Tudor: -9%; G9a block: 40µM*; HP1b chromo inh: 6%; BAZ2B inh: inconclusive

Results for Brc1ccccc1-c1nnc2sc(-c3ccc4c(c3)OCCO4)nn12 ?
Sfp inh: -8%; JMJD2A Tudor: -18%; G9a block: 6%[12.7 µM]; HP1b chromo inh: 15%; BAZ2B inh: 1%

How did O=C(NNc1c2ccccc2nc2ccccc12)c1ccccc1O do in these assays?
Sfp inh: inconclusive; JMJD2A Tudor: inconclusive; G9a block: inconclusive; HP1b chromo inh: -8%; BAZ2B inh: 7.9µM*

Results for COC(=O)c1ccc(-n2c(C)nc(=O)c(-c3ccccc3)c2C)cc1 ?
Sfp inh: 12%; JMJD2A Tudor: -8%; G9a block: 6%[59 µM]; HP1b chromo inh: 28%; BAZ2B inh: 2%

What do the screens show for `COc1ccc(OCCCC(=O)Nc2cc(Cl)ccc2-n2cncn2)cc1`?
JMJD2A Tudor: -14%; G9a block: 45µM*; HP1b chromo inh: 4%; BAZ2B inh: 7%

Results for O=C(NC(c1ccccc1)c1ccccc1)c1ccc(Br)o1 ?
Sfp inh: 15%; JMJD2A Tudor: -10%; G9a block: -2%; HP1b chromo inh: 16%; BAZ2B inh: 12%

How did Nc1nnnn1/N=C/c1ccc(Cl)cc1 do in these assays?
Sfp inh: 4%; JMJD2A Tudor: -22%; G9a block: -10%; HP1b chromo inh: 32%; BAZ2B inh: -13%

What do the screens show for `CCN1CCN(c2ccc(S(=O)(=O)N3CCCCC3)cc2NC(=O)CC(C)c2ccccc2)CC1` (configuration not stated)?
JMJD2A Tudor: -29%; G9a block: 50µM*; HP1b chromo inh: -1%; BAZ2B inh: -8%

How did CCCC[n+]1ccn(-c2nc3ccccc3nc2[N-]S(=O)(=O)c2ccc(Cl)cc2)c1 do in these assays?
Sfp inh: -8%; JMJD2A Tudor: inconclusive; HP1b chromo inh: 16%; BAZ2B inh: inconclusive

How did C#CCOCCOCCOCCNc1nc(N2CCOCC2)nc(N2CCN(C(=O)[C@H](CCCCN)n3cc([C@@H](N)CC(C)C)nn3)CC2)n1 do in these assays?
Sfp inh: 25%; JMJD2A Tudor: -26%; G9a block: inconclusive; HP1b chromo inh: 48%; BAZ2B inh: -37%

What do the screens show for `Cc1ccc(Nc2nc(C)cc(C)n2)c(C(=O)O)c1`?
JMJD2A Tudor: 0%; G9a block: 8.9µM*; HP1b chromo inh: -9%; BAZ2B inh: 0%

What do the screens show for `CCN(CC(=O)NC(=O)NCc1ccco1)Cc1nc2ccccc2c(=O)[nH]1`?
Sfp inh: 50µM*; JMJD2A Tudor: -27%; G9a block: inconclusive; HP1b chromo inh: 15%; BAZ2B inh: -36%

Results for CCc1cccc(NC(=O)Nc2ccc3c(c2)N(C)C(=O)c2ccccc2S3)c1 ?
JMJD2A Tudor: -29%; G9a block: -15%[59 µM]; HP1b chromo inh: 11%; BAZ2B inh: -7%

Compound activity as filed in PubChem.
